From ChEMBL document CHEMBL3988442, “University of Dundee, Small-Polar-MMV Screening Library” (2021)

Target: Shiga toxin 2 (Escherichia coli O157:H7) (UniProt P09385+P09386)
Test: E. coli 0.157:H7 Shiga Toxin SOP - stx2 screening assay
Type: functional
Parameters: scale not given: direction of the effect not stated beside the values
Conditions: 30 µM

Structure (SMILES) | Percent Effect [%]
Cc1cc(NC(=O)CCN(CC2CCOC2)C2CC2)no1 (configuration not stated) | -16.3
CCCNC(=O)c1cc2c([nH]c1=O)CC(c1cccs1)CC2=O (configuration not stated) | -20.3
Cc1nc(C)n(CC2CN(CCOc3ccccc3F)CCO2)n1 (configuration not stated) | 9.47
Cc1cc(C)n(CC(=O)N2CCC(c3nc(C)no3)CC2)n1 | 3.16
COc1ccc(OCC(=O)NS(=O)(=O)c2cc(F)ccc2F)cc1 | -20.6
Cn1nc(CNC(=O)C2CCCC2)cc1C1CC1 | -25.7
CN(C)CCCn1ccnc1C1CCCN(c2cc(N)ncn2)C1 (configuration not stated) | 1.04
